Source: PubChem BioAssay (The Scripps Research Institute Molecular Screening Center)
Only some compounds are listed: those with a hit (about 2.4% of all), similar ones and a draw of the others.
CHO-K1 Ca ag: M1 agonist counterscreen hit in parental CHO-K1 cells; activation, % at 3 µM; actives 0.48% (n = 360,000); Fluo-8 calcium fluorescence; scaled to maximal ATP response, vehicle zero; in the data active = activation above about 15%;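 also: untransfected CHO-K1 host cells lacking M1 receptor as counterscreen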
CHO-K1 Ca antag: nonselective inhibitor or artifact in parental CHO-K1 cells; ATP-induced calcium, Fluo-8 fluorescence; inhibition, % at 3 µM; actives 0.6% (n = 360,000); AID 602250;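 active = inhibition above a per-plate cutoff, the plate's mean sample inhibition plus 3 SD, cut at about 24% in these data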;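 also: 0% = DMSO plus EC80 ATP and 100% = DMSO alone without ATP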
CHRM1 PAM: potentiates human M1 receptor response to acetylcholine; P11229; CHO-K1 hM1, Fluo-8 calcium fluorescence, ACh EC20; 0% = ACh EC20, 100% = maximal ACh; activation, % at 3 µM; actives 0.088% (n = 360,000); in the data active = activation above about 19%, passing the limit was not always enough
Target sequence (P11229 whole entry, looked up): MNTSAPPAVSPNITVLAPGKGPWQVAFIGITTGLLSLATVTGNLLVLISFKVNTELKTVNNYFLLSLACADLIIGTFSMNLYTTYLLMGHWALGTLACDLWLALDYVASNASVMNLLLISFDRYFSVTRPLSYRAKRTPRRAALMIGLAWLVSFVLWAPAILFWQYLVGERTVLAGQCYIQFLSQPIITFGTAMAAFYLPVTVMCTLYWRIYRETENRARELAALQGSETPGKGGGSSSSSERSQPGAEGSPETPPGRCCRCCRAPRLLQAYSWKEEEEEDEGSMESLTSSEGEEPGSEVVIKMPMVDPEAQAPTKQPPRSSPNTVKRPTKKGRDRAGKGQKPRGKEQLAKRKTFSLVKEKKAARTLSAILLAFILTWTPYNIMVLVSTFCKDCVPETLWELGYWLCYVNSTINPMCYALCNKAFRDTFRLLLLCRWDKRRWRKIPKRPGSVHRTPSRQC
M1 PAM parental: nonselective activator or artifact in parental CHO-K1 calcium assay; ATP EC20, Fluo-8 calcium fluorescence; 0% at ATP EC20, 100% at ATP max; activation, % at 3 µM; actives 0.02% (n = 360,000);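 active = activation above the run cutoff, the mean activation of all test compounds plus 3 SD, cut at about 40% in these data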;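 also: peak over basal fluorescence ratio in a 140 s read after ATP addition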
M1 antag: human CHRM1 antagonism. P11229. inhibition, % at 3 µM. CHO-K1 hM1, Fluo-8 calcium fluorescence, ACh EC80 antagonist. actives 1.3% (n = 360,000);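 active = percent inhibition above its own plate's cutoff, namely the mean of that plate's compound wells plus 3 SD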;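 also: peak over basal fluorescence ratio during 140 s after agonist addition; 0% = ACh EC80 plus DMSO and 100% = DMSO alone without agonist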
CHRM1 agonist: activates human CHRM1 receptor. P11229. CHO-K1 hM1, Fluo-8 calcium fluorescence, agonist mode; 0% DMSO, 100% acetylcholine EC100. activation, % at 3 µM. actives 0.33% (n = 360,000). AID 588814;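 active = activation above the run's mean compound activation plus 3 SD, cut at about 16% in these data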;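 also: peak over basal fluorescence ratio within a 140 s kinetic read after compound addition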
An asterisk follows results filed as active.

SMILES	CHO-K1 Ca ag	CHO-K1 Ca antag	CHRM1 PAM	M1 PAM parental	M1 antag	CHRM1 agonist
S=C1CN=C(c2ccccc2)c2cc(Cl)ccc2N1	-0.3	-0.7	6.9	3.9	-3.7	46.0*
CC1(C)CSC(Nc2ccc(F)c(Cl)c2)=N1	1.9	0.7	-5.9	0.8	1.5	-4.5
CCOC(=O)c1cccc(-[n+]2c(-c3ccccc3)cc(-c3ccccc3)cc2-c2ccccc2)c1	0.2	-16.9	-21.9	-2.5	29.8	-13.1
N/C(=N\[N+](=O)[O-])N1CCN(C(=O)OC2CCCC2)CC1	-0.7	1.9	14.4	11.0	-12.5	-3.1
CCCc1cc(=O)oc2cc(OCC(=O)N3CCC(C(=O)O)(c4ccccc4)CC3)ccc12	-0.4	24.6*	7.1	-2.4	-12.0	-2.4
c1ccc(-c2cc(-c3ccccc3)[n+](-c3ccccc3)c(-c3ccccc3)c2)cc1	10.8	20.4	-17.3	-11.0	42.9*	2.5
O=C(c1ccc(Cl)cc1)C1CCCN(Cc2cccc3cnccc23)C1 (configuration not stated)	7.6	-8.4	-23.1	16.0	70.0*	-2.8
CN1C2CCC1CC(OC(=O)c1ccc(Cl)cc1)C2 (configuration not stated)	6.7	0.3	-22.1	17.6	76.8*	-4.8
O=C(NCC1=C(c2ccc3ccccc3c2)C[C@@H]2CC[C@H]1N2Cc1ccco1)c1ccc([N+](=O)[O-])cc1	1.9	-6.3	-28.9	17.1	43.2*	-7.8
Cc1ccc(N2C(=O)NC(=O)/C(=C/c3cnc(-c4ccccc4)nc3)C2=O)cc1C	3.3	0.8	5.0	6.5	-4.5	-4.9
C[C@]12CCC3C(CC[C@H]4C[C@@H](O)CC[C@]34C)C1CC[C@@H]2N (some centres not stated)	18.6*	11.4	3.8	25.3	-5.2	-5.9
Cc1ccc2c(c1)C1C[N+](C)(CC(=O)c3ccc(Cl)cc3Cl)CCC1N2C(=O)c1ccc(F)cc1 (configuration not stated)	3.0	-13.3	-18.5	-14.7	34.0*	-5.6
O=C(c1cc(F)ccc1F)C1CCCN(Cc2cccc(Cl)c2)C1 (configuration not stated)	-0.4	-8.1	-7.5	-13.2	20.2	-5.1
COC(=O)C(O)(c1ccc(NC(=O)NC2CCCCC2)cc1)C(F)(F)F (configuration not stated)	1.1	9.0	-2.6	-2.3	2.6	-7.4
O=[N+]([O-])c1ccc(N2CCCC(C(F)(F)F)C2)c2ccncc12 (configuration not stated)	5.9	-11.7	-2.2	2.7	-2.4	-1.5
S=C(NCCc1ccccc1)N1Cc2ccc(Br)cc2-n2nncc2C1	1.1	5.0	4.5	-2.3	-0.2	7.2
O=C(c1ccc(Cl)cc1)C1CCCN(Cc2cccc3ncccc23)C1 (configuration not stated)	9.3	8.2	-24.1	5.4	51.3*	-3.2
O=C(O)CCn1cc(C=C2C(=O)NC(=O)NC2=O)c(-c2cc3ccccc3oc2=O)n1	0.4	-11.0	4.0	14.8	-2.1	-3.9
Cc1ccccc1CC(=O)N(CCN(C)C)CC1CCCN(Cc2ccccc2F)C1 (configuration not stated)	0.1	-4.5	2.2	-9.0	-0.9	-7.7
COc1cc(N2C(=O)CC(=O)NC2=O)cc(OC)c1OC	0.9	-1.3	2.1	2.1	-1.0	-2.9
O=[N+]([O-])c1ccc(N2CCNCC2)cc1N1CCCCC1	2.4	-13.2	4.4	21.4	-9.0	-15.7
C=C(C)[C@@]12OC3(c4ccccc4)O[C@@H]1C1[C@@H]4O[C@]4(CO)[C@@H](O)[C@]4(O)C(=O)C(C)=C[C@H]4[C@@]1(O3)[C@H](C)[C@H]2OC(=O)/C=C/C=C/c1ccccc1 (some centres not stated)	1.4	-1.4	-31.7	-18.6	43.2*	-7.3
CCCC[N+]12CCC(CC1)C(=C(c1ccccc1)c1ccccc1)C2	0.0	2.7	-25.9	-12.6	99.4*	-13.6
O=[N+]([O-])c1cccc(NP(=O)(Oc2ccccc2)Oc2ccccc2)c1	5.5	14.5	-18.9	1.2	32.7	-5.5
COc1ccc(CN2CCCC(C(=O)c3ccc(Cl)cc3)C2)c(O)c1 (configuration not stated)	0.8	-0.8	-4.6	2.7	-1.4	-7.3
SMILES	CHO-K1 Ca ag	CHO-K1 Ca antag	CHRM1 PAM	M1 PAM parental	M1 antag	CHRM1 agonist
CC(C)OP(=O)(OC(C)C)C(NCc1ccccc1)c1ccccc1 (configuration not stated)	0.0	-3.9	3.7	-4.4	0.2	-3.8
O=[N+]([O-])c1cccnc1N1CCCNCC1	2.2	-14.1	-28.4	4.7	47.6*	-0.5
Cc1cccc(NP(=O)(Oc2ccccc2)Oc2ccccc2)c1C	16.8*	-4.4	-16.9	16.0	29.8*	-2.8
CCOC(=O)C(O)(c1ccc(NC(=S)NC(=O)c2ccc(Cl)cc2Cl)c(C)c1)C(F)(F)F (configuration not stated)	14.3	19.9	-11.5	-2.4	48.5*	22.2*
Clc1ccc2c(c1)C(c1ccccc1Cl)=NCc1nnc(N3CCN(CCOc4ccccc4)CC3)n1-2	11.1	-15.4	10.5	64.0*	-0.9	1.0
CCOC(=O)CNC(=S)N1CC2C[C@@H](C1)Cn1c2cccc1=O	4.8	12.5	1.2	-1.8	1.2	0.1
Oc1ccc(-[n+]2c(-c3ccccc3)cc(-c3ccccc3)cc2-c2ccccc2)cc1	0.5	-0.8	-16.0	6.6	18.5	-11.0
O=P(Nc1ccccc1)(Oc1ccccc1)Oc1ccccc1	7.0	-3.0	-17.4	12.8	36.9*	-3.2
O=C(c1cccc(C(F)(F)F)c1)C1CCCN(Cc2ccccc2O)C1 (configuration not stated)	1.2	-11.0	-7.3	7.3	23.1	-6.3
CCCC[N+]12CCC(CC1)C(C(O)(c1ccccc1)c1ccccc1)C2 (configuration not stated)	0.2	13.7	-17.7	-17.9	31.8	-7.0
CC(=O)c1ccc(OCC(=O)N2CCCC(N(C)Cc3ccccc3)C2)cc1 (configuration not stated)	0.1	0.3	2.8	2.8	-1.9	-6.1
CN(C)C(CNC(=O)Cc1c(Cl)cccc1Cl)c1ccccc1 (configuration not stated)	-0.2	6.4	-37.3	8.4	96.5*	-15.6
CCC(C)N1CCN(C(=O)Cc2ccccc2)CC1 (configuration not stated)	-0.4	25.5*	-20.3	-7.6	41.1*	-5.8
COC(=O)C1=C(c2cccc(C#N)c2)C[C@@H]2CC[C@H]1N2C(=O)N1CCCC1	0.2	-7.8	0.4	-2.7	4.2	-4.1
C[N+](C)(C)c1ccccc1	0.4	-1.8	-12.6	18.4	-17.1	39.2*
COC(=O)C1=C(c2ccc(F)cc2F)C[C@@H]2CC[C@H]1N2C(=O)N1CCC(C)CC1	-0.5	-20.8	-1.5	20.4	-0.3	-7.2
CN1CCN(CCC(C#N)(c2ccccc2)c2ccccc2)CC1	0.8	2.8	-22.1	9.7	98.7*	-6.1
